Activity calls are given as the source filed them.

Consider 16 compounds from PubChem BioAssay.

The nature of assay [1]: binders of probe aFSTL3 on microarray, primary screen, stem cell growth factor project, biochemical, small-molecule microarray, fluorescence 635/667 (AID 1064).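 Note: measures binding of the biotinylated anti-FSTL3 antibody to printed compounds.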 As to conditions: higher = more signal.
The nature of assay [2]: binders from COS7 lysate, DM2A8 probe, primary screen, torsin A project, cell lysate, small-molecule microarray, fluorescence 635/667 (AID 1065). To be noted: higher = more signal, COS7 lysate expressing mutant human TOR1A.
Assay [3] can be described thus: binders of probe aFGF2 on microarray, primary screen, stem cell growth factor project, biochemical, small-molecule microarray, fluorescence 635/667 (AID 1067).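 Note: measures binding of biotinylated aFGF2 protein to printed compounds on slides; z-score merges feature fluorescence and signal-to-noise across triplicate slides.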 To be noted: higher = more signal.
The nature of assay [4]: binders of probe aFGF10 on microarray, primary screen, stem cell growth factor project, biochemical, small-molecule microarray, fluorescence 635/667 (AID 1071).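 Note: score merges 667 nm spot intensity and signal to noise from triplicate slides.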 To be noted: higher = more signal.
Assay [5] concerns the target Neurogenic locus notch homolog protein 2 (Homo sapiens) (UniProt Q04721). Put plainly: Notch2 binders on small-molecule microarrays, primary screen, biochemical, small-molecule microarray, 635 nm fluorescence, stem cell growth factors (AID 1073). As to conditions: Notch2 binding, higher = more signal.
For assay [6], the target named is Pro-neuregulin-1, membrane-bound isoform (Homo sapiens) (UniProt Q02297). Put plainly: NRG1 binders on small-molecule microarrays, primary screen, psychiatric disease protein project, biochemical, small-molecule microarray, fluorescence 635/667 (AID 1075).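 Note: score combines 667 nm spot fluorescence with signal to noise.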 As to conditions: NRG1 binding, 635 nm fluorescence, higher = more signal.
Chain of Pro-neuregulin-1, membrane-bound isoform (Homo sapiens) (Q02297 whole entry, looked up, the tested form may be a part, canonical isoform): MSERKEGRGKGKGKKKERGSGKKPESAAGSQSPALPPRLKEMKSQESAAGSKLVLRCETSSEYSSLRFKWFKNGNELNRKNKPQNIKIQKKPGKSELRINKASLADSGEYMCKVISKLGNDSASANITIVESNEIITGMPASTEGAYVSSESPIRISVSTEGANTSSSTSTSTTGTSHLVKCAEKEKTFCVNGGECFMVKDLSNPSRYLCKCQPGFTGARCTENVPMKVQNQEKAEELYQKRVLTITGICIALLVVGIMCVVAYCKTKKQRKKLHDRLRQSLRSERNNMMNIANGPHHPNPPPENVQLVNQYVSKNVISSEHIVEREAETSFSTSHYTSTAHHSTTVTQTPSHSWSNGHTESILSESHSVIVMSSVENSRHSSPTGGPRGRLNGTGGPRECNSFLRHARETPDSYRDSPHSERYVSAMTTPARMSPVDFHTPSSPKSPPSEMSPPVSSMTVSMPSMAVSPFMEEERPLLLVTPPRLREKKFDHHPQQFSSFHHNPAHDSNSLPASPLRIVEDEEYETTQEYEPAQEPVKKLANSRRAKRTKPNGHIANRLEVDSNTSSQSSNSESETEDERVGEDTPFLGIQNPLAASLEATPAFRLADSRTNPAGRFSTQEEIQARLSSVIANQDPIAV
In assay [7] the test system is Neuregulin-1 EGF-like domain. Put plainly: binders of neuregulin-1 EGF-like domain, primary screen, biochemical, small-molecule microarray, 635 nm fluorescence (AID 1081).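 Note: binding of the protein to compounds printed on small-molecule microarray slides.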 As to conditions: small-molecule microarray binding, higher = more signal.
Assay [8] in a line: FRG1 promoter luciferase signal modulators, primary screen, FRG1 inhibition for FSHD, cell-based, C2C12 myotubes, firefly/Renilla luciferase, luminescence (AID 1084). As to conditions: higher = more signal, called active from +8 up or from −8 down.
Assay [9] in a line: binders of probe aFST on microarray, primary screen, stem cell growth factor project, biochemical, small-molecule microarray, fluorescence 635/667 (AID 1086).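 Note: score merges 667 nm fluorescence with signal-to-noise of each printed compound spot.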 As to conditions: higher = more signal.
Assay [10] in a line: binders of probe aHhip on microarray, primary screen, stem cell growth factor project, biochemical, small-molecule microarray, fluorescence 635/667 (AID 1087).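 Note: score merges spot fluorescence at 667nm with spot signal to noise ratio.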 To be noted: higher = more signal.

Chain of Neurogenic locus notch homolog protein 2 (Homo sapiens) (Q04721 whole entry, looked up, canonical isoform): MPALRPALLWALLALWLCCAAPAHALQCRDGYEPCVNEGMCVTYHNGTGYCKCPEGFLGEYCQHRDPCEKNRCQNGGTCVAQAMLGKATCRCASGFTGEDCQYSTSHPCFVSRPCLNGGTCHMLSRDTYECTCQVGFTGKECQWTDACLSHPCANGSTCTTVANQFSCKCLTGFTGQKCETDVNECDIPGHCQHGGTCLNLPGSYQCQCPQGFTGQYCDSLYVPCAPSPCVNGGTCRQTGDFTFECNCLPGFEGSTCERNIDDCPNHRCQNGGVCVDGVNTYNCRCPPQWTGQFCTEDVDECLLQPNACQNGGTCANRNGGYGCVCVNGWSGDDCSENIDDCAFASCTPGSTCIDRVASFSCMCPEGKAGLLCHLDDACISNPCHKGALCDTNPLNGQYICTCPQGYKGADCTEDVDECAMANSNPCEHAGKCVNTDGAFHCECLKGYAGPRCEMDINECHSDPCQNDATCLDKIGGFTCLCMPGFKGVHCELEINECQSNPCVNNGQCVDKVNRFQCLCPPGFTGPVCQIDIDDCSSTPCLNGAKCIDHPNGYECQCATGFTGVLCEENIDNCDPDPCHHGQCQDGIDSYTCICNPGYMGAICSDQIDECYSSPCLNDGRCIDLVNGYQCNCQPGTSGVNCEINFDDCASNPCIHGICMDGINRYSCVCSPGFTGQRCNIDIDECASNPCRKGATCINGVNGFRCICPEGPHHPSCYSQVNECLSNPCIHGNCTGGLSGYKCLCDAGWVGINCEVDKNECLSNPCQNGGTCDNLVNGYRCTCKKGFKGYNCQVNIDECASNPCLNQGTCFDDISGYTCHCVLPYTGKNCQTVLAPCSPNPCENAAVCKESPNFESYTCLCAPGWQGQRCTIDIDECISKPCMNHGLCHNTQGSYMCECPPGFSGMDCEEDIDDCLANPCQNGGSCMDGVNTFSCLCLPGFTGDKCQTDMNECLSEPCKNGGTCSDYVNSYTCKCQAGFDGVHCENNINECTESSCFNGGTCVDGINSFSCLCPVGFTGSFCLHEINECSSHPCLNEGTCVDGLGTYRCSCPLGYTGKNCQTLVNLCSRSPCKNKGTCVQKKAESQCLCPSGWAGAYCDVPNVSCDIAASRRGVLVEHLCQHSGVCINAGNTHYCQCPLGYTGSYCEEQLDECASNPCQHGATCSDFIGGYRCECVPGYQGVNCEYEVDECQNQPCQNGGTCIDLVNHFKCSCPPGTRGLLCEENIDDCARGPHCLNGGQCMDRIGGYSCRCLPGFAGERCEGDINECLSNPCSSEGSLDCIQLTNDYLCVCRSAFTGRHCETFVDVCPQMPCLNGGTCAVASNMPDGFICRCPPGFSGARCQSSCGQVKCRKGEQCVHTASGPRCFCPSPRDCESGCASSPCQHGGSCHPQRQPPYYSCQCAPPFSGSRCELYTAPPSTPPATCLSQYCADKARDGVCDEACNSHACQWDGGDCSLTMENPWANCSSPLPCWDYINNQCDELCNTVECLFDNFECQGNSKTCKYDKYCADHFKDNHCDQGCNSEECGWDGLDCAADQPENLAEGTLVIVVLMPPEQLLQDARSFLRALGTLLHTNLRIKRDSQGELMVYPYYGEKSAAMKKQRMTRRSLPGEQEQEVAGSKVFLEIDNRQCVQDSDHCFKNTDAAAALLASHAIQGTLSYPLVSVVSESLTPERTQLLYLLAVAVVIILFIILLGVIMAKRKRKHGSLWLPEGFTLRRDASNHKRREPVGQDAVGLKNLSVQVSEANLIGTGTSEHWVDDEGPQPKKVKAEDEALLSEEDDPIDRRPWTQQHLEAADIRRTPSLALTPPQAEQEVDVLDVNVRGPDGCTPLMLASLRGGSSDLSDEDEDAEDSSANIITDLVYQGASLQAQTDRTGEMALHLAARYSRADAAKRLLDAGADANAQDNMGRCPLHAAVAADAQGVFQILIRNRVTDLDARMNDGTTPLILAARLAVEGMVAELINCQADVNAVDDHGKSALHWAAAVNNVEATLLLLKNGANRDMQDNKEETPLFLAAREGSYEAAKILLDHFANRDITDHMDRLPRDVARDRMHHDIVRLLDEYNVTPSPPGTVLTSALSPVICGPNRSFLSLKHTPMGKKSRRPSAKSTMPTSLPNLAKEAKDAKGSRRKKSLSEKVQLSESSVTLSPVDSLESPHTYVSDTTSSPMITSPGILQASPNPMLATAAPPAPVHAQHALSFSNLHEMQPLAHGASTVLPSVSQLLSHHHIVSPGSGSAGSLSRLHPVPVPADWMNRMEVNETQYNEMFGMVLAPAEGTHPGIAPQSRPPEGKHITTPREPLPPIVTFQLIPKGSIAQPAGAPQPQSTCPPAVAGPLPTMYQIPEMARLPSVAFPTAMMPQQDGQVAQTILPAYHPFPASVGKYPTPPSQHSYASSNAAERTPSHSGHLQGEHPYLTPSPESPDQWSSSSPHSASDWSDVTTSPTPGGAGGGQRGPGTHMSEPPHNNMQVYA

`[N-]=[N+]=NCc1ccccc1C[C@@]1(C(=O)N2CCOCC2)N=C(c2ccc(OCCCO)cc2)O[C@@H]1c1ccccc1N=[N+]=[N-]`: the composite z-score in assay [1] was 0.308; in assay [2], 0.968; in [3], 0.345; in [4], 0.819; in assay [5], 1.59; in assay [6], 1.13. Besides, the composite z-score was 1.26 in [7], 0.889 in assay [9] and -0.146 in assay [10]. In addition, the z-score in [8] is -2.14 (inactive).
Take `C[C@@H]1C=CCC(=O)OC[C@H]2O[C@@H](C=C[C@@H]2O)[C@H](C)C=CCC(=O)OC[C@H]2O[C@H]1C=C[C@@H]2O`: the composite z-score was -0.663 in [1]; 0.919 in [2]; -0.113 in [3]; 0.526 in assay [4]; 0.16 in [5]; -0.0241 in assay [6]. Further, the figures for the composite z-score in assay [7], in [9] and in assay [10] were 0.567, 0.0915 and 0.346, respectively. In [8], the z-score was -0.274 (inactive).
Consider `C[N+](C)(C)CCCC[C@@H]1NC(=O)[C@H]2C[C@@H](C(=O)NCc3ccc(F)cc3)[C@@H](c3cccc(OCCO)c3)N2C1=O`, for which the composite z-score in assay [1] was 0.466; in assay [2] it was 1.02; in assay [3], -0.149; in assay [4], -0.579; in assay [5] it was -0.607; in assay [6], 0.594. In addition, the composite z-score was determined as 1.22 in assay [7], 0.231 in assay [9] and 0.0176 in assay [10]. In [8], the z-score is 0.106 (inactive).
As for `CCCC/C=C/[C@H]([C@@H](O)Cc1ccccc1)N(CC#Cc1ccccc1)Cc1ccccc1Br`, the composite z-score in assay [1] was 1.22; in assay [2], -0.37; in [3], -0.21; in assay [4], -1.17; in assay [5], -0.749; in [6], -0.169. Moreover, the results for the composite z-score in [7], in [9] and in assay [10] were -0.291, -0.74 and -0.584, respectively. In assay [8], the z-score was -0.506 (inactive).
In the case of `CCOC(=O)[C@H]1C/C=C/C[C@H](C(=O)OCC)C(=O)O[C@H]2[C@@H](OC)O[C@H](CO)[C@@H](OC(=O)Nc3ccc(Br)cc3)[C@@H]2OC1=O`, the composite z-score was 0.762 in assay [1]; 0.475 in assay [2]; -0.108 in assay [3]; 0.28 in assay [4]; 0.798 in [5]; 0.991 in assay [6]. For the same compound, the results for the composite z-score in [7], in [9] and in [10] were 1.29, 0.449 and -0.0613, respectively. For the same compound, in [8], the z-score was 0.892 (inactive).
Turning to `O=C1OCC=C[C@H]2OC34C=CCN(Cc5ccccc5)C(=O)[C@H]3N(CCO)C(=O)[C@@H]4[C@@H]12` (stereo not given in full), the composite z-score in [1] was 0.322; in [2], -0.0397; in assay [3] it was -0.149; in assay [4], -0.387; in assay [5] it was -0.338; in assay [6], 2.05. Besides, the composite z-score is 0.699 in assay [7], -0.331 in [9] and -0.236 in [10]. Moreover, the z-score in assay [8] is -0.019 (inactive).
As to `CC(C)CNC(=O)[C@@]1(C)c2ccccc2C(=O)N(Cc2ccc(OC(F)(F)F)cc2)[C@H]1c1ccc(CO)cc1`, the composite z-score in assay [1] is 1.39; in assay [2], -0.37; in assay [3], -0.0149; in assay [4], -0.925; in assay [5], -1.71; in [6], -0.81. Also, the figures for the composite z-score in assay [7], in assay [9] and in assay [10] were 0.257, -0.291 and -0.353, respectively. In [8], the z-score is -3.49 (inactive).
On to `NC(=O)NCC#Cc1ccc2c(c1)[C@]1(C(=O)N2)[C@H](C(=O)N2CCCCCCC2)[C@H]2C(=O)O[C@H](c3ccccc3)[C@H](c3ccccc3)N2[C@@H]1c1ccccc1OCCO`, for which the composite z-score was determined as 3.86 in [1]; 2.03 in [2]; 0.876 in assay [3]; 0.921 in assay [4]; 1.43 in assay [5]; 1.92 in [6]. The composite z-score in [7] came out at 0.589; in [9], 3.38; in [10], 0.526. In addition, the z-score in [8] is 0.423 (inactive).
In the case of `COc1ccc(CCN2C(=O)[C@@]3(c4ccc([N+](=O)[O-])cc4)CC(=O)N(CC45CC6CC(CC(C6)C4)C5)[C@@H]3c3ccc(CO)cc32)cc1`, the composite z-score in [1] is 0.188; in [2], -0.063; in [3] it was 0.0201; in [4] it was 0.142; in assay [5], -0.18; in [6] it was 0.978. The composite z-score was 0.956 in assay [7], -0.0561 in assay [9] and -0.0296 in assay [10]. Moreover, the z-score in [8] is -0.241 (inactive).
`CC(C)CN1C(=O)[C@@]2(Cc3ccccc31)c1ccccc1C(=O)N(C1CCCCC1)[C@H]2c1ccc(CO)cc1`: the composite z-score in [1] is 0.523; in assay [2], -0.21; in [3] it was -0.172; in [4], -0.538; in assay [5], -1.08; in assay [6], -0.388. For the same compound, the composite z-score in assay [7] is -0.0501; in assay [9] it was -0.382; in assay [10], -0.226. In assay [8], the z-score was 0.172 (inactive).
Turning to `C=CCC1=C[C@H]2[C@H]([C@@H]3C=C[C@]2(CC=C)C(=O)[C@]32CO2)[C@@]2(CO2)C1=O`, the composite z-score is 0.076 in assay [1]; 1.28 in assay [2]; -0.034 in assay [3]; 0.612 in assay [4]; 0.333 in [5]; -0.35 in assay [6]. The values for the composite z-score in assay [7], in [9] and in [10] were 0.319, 0.501 and 0.0542, respectively. Besides, the z-score in assay [8] is -1.52 (inactive).
Regarding `CC(C)[Si]1(C(C)C)O[C@@H](c2ccccc2)c2cc(C3CC3)nc(-c3ccc(Oc4ccccc4)cc3)c21`, the composite z-score was 0.0382 in assay [1]; 0.0357 in [2]; -0.119 in [3]; -0.772 in assay [4]; -0.304 in [5]; -0.46 in assay [6]. Further, the values for the composite z-score in [7], in assay [9] and in assay [10] were -0.985, -0.148 and -0.0074, respectively. Also, the z-score in assay [8] was -0.895 (inactive).
As to `O=C1O[C@@H](c2ccccc2)[C@@H](c2ccccc2)N2[C@@H](c3ccc(O)cc3)[C@]3(C(=O)Nc4ccc(C#CC5(O)CCCCCC5)cc43)[C@@H](C(=O)Nc3nc4ccccc4s3)[C@H]12`, the composite z-score in assay [1] is -0.128; in [2] it was 0.91; in assay [3], 0.0759; in assay [4], 0.814; in assay [5], 1.49; in assay [6], 1.16. Also, the composite z-score in assay [7] was determined as 0.994; in [9], 1.12; in assay [10], 1.71. In addition, in [8], the z-score was -0.253 (inactive).
Take `C[C@H]1COC(=O)[C@@H]2CCCN2C(=O)[C@@H](C)COC(=O)[C@@H]2CCCN2C1=O`: the composite z-score was -0.295 in assay [1]; 0.491 in [2]; -0.163 in [3]; 0.0646 in assay [4]; 0.415 in [5]; -0.567 in assay [6]. For the same compound, the composite z-score in assay [7] was -0.436; in [9], -0.041; in [10] it was -0.134. The z-score in [8] is -3.16 (inactive).
On to `CO[C@H]1O[C@H](CO)[C@@H](OC(=O)Nc2ccc(Oc3ccccc3)cc2)[C@H](OC(=O)Nc2ccccc2-c2ccccc2)[C@H]1OC(=O)Nc1ccccc1-c1ccccc1`, for which the composite z-score is -0.448 in [1]; 0.44 in [2]; 0.104 in assay [3]; 1.04 in assay [4]; 1.51 in [5]; 1.52 in [6]. Moreover, the figures for the composite z-score in [7], in assay [9] and in [10] were 1.35, 0.33 and -0.0672, respectively. For the same compound, the z-score in assay [8] is -0.441 (inactive).
Take `CCCNC(=O)[C@@H]1c2ccccc2C(=O)N(Cc2cc(F)cc(C(F)(F)F)c2)[C@H]1c1ccc(CO)cc1`: the composite z-score in [1] is -0.0356; in [2], 0.711; in [3], 0.032; in [4] it was 0.525; in assay [5], 1.12; in assay [6] it was 1.03. The results for the composite z-score in assay [7], in [9] and in [10] were 1.25, 0.613 and 0.0176, respectively. Further, the z-score in assay [8] was -1.02 (inactive).
